91 compounds from PubChem BioAssay AID588819 (The Scripps Research Institute Molecular Screening Center, 2011) can be followed below.

Molecules are shown by their SMILES. The whole screen tested about 360,000 compounds, of which about 320 (0.089%) were called active. Rule as the data show it: active = activation above about 19% (passing the limit was not always enough); inactive = the rest. Many of the other results were omitted from the sample, so actives are more common in it than they were.

The target in this experiment is Muscarinic acetylcholine receptor M1 (Homo sapiens) (UniProt P11229). The experiment in a line: human M1 muscarinic receptor positive allosteric modulators, primary screen, CHO-K1 cells, Fluo-8 calcium fluorescence, 1536-well (AID 588819). The note with it: CHO-K1 hM1, Fluo-8 calcium fluorescence, ACh EC20; at 3 µM; hits give high values; 0% = ACh EC20, 100% = maximal ACh.
Chain of Muscarinic acetylcholine receptor M1 (Homo sapiens) (P11229 whole entry, looked up): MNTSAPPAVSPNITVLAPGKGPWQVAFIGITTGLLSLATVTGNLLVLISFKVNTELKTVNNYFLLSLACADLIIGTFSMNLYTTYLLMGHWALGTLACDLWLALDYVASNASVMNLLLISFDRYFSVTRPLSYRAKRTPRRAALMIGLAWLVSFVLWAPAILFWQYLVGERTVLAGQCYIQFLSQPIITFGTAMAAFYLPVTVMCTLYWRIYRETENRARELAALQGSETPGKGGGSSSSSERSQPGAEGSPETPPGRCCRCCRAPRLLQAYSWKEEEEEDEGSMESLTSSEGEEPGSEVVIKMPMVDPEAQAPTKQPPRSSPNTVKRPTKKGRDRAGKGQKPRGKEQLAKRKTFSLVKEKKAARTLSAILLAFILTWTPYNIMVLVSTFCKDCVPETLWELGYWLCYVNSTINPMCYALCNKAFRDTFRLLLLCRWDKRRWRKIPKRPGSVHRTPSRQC
As to `COc1ccccc1OCC(=O)OCn1c(SC)nnc(C)c1=O`, the activation was 2.31% (inactive).
As to `Cc1ccccc1CSCCNC(=O)c1ccc(Cl)c(S(=O)(=O)N2CCOCC2)c1`, the activation was -5.71% (inactive).
In the case of `O=C(O)c1cccc(S(=O)(=O)Nc2ccc(O)cc2Sc2nc3ccccc3s2)c1`, the activation is 31.9% (active).
The result for `CSc1ccc(S(=O)(=O)NCC(=O)OCC(=O)NC2(C#N)CCCCC2)cc1[N+](=O)[O-]` reads 3.7% (inactive); that for `COc1ccc(N2CCC(CNC(=S)Nc3c(C)cccc3C)C2)cc1` (stereo unspecified), -4.84% (inactive).
With `CCCC(=O)N1CCC1(C)C(=O)NCc1ccc(SC)cc1` (stereo unspecified) the figure was 3.92% (inactive); with `Oc1cccc(C2c3[nH]c4ccccc4c3CCN2Cc2cnn(-c3ccccc3)c2)c1` (stereo unspecified), -6.09% (inactive); with `Cc1cccc(NC(=O)C2CCCN2S(=O)(=O)c2ccc(F)cc2)c1C` (stereo unspecified), 3.34% (inactive).
The result for `O=C(NCc1cccnc1)C12CC3CC(CC(C3)C1)C2` reads 22.9% (inactive); that for `Cc1ccc(S(=O)(=O)N2CCC(C(=O)N[C@@H](C)C(=O)NCc3ccccc3)CC2)cc1`, 3.35% (inactive).
As for `COCCn1c(SCC(=O)N2CCCCCC2)nc2c(c1=O)SCC2`, the activation was 26.5% (active).
With `CCC1(CC)NC(=O)N(CC(=O)OCC(=O)NC(=O)c2ccccc2)C1=O` the figure was 5.54% (inactive); with `Cc1nc(-c2ccc(F)cc2)c(CC(=O)Nc2cc(S(=O)(=O)N3CCCCC3)ccc2C)s1`, 14.8% (inactive); with `COc1cc(NC(=S)N2CCCC(C)C2)c(OC)cc1Cl` (stereo unspecified), 4.79% (inactive).
As to `Nc1nnnn1/N=C/c1cccs1`, the activation was 1.93% (inactive).
With `O=C(CCNc1n[nH]c(=O)[nH]c1=O)N/N=C\c1ccc(Br)cc1` the figure was 17.3% (inactive).
The result for `O=C(Cn1nc(C(=O)O)c2ccccc2c1=O)Nc1ccc(F)cc1` reads 1.79% (inactive); that for `Cc1cccc(C)c1NC(=O)C1(N(C(=O)c2ccccn2)c2ccc(O)cc2)CCCCC1`, -1.06% (inactive).
With `O=[N+]([O-])c1c(NCCO)cc(Sc2nc3ccccc3s2)c2nonc12`, the activation is 1.97% (inactive).
The result for `CCC(=O)N1CCCC1(C)C(=O)Nc1ccc2c(c1)CCN2C(C)=O` (stereo unspecified) reads 8.84% (inactive).
With `CC(C)c1ccc2c(c1)c(SC(C)(C)C)c(CC(C)(C)C(=O)O)n2Cc1ccc(Cl)cc1` the figure was -0.45% (inactive); with `COC(=O)c1ccc2nc(C3CCCCC3)c(Cc3cccc(F)c3)n2c1`, 27% (active).
With `Cc1ccc2oc(=O)c3cnn(CC(=O)N4CCN(c5ccccn5)CC4)c3c2c1` the figure was -8.22% (inactive); with `O=C(NCc1ccccc1Cl)C1CCN(S(=O)(=O)N2CCOCC2)CC1`, -0.4% (inactive).
Turning to `CN(c1ccccc1)S(=O)(=O)c1cccc(C(=O)NNC(=O)c2ccncc2)c1`, the activation is 1.76% (inactive).
Turning to `O=C(/C=C/c1ccccc1)Nc1nnc(SCC(=O)c2ccc3ccccc3c2)s1`, the activation was 1.55% (inactive).
The result for `CCCc1cc(=O)n2[nH]c(C)c(-c3ccc(Cl)cc3)c2n1` reads 12.2% (inactive); that for `O=C(Nc1ccc(F)cc1F)N1CCCN(CCOc2ccccc2)CC1`, 5.19% (inactive); that for `O=C(CCC(=O)N1CCN(S(=O)(=O)c2ccc(Cl)cc2)CC1)NCc1cccc(C(F)(F)F)c1`, -4.55% (inactive).
The result for `O=C(CN1C(=O)C2C3C=CC(C3)C2C1=O)NCC1COc2ccccc2O1` (stereo unspecified) reads 19.5% (active); that for `CC1(c2nnc(-c3ccncc3)o2)CC(c2cccnc2)=NO1` (stereo unspecified), -4.79% (inactive); that for `Cc1ccc(N2C(=O)c3ccccc3C2(O)c2ncc[nH]2)cc1` (stereo unspecified), 8.87% (inactive).
Take `Cc1cc(=O)oc(C)c1C(=O)Nc1cnc2ccccc2c1`: the activation was 1% (inactive).
Turning to `Cc1ccccc1S(=O)(=O)NC(=O)C1(C)CCN1C(=O)Cc1ccc(Cl)cc1Cl` (stereo unspecified), the activation is 4.98% (inactive).
`CCCCN(C)c1ccc([N+](=O)[O-])cc1`: the activation was -3.31% (inactive).
The result for `COCCNC(=O)C1CCN(C(=O)C2CC(=O)N(c3ccc(C)cc3)C2)CC1` (stereo unspecified) reads 29.5% (active).
On to `O=C(c1ccco1)N1CCN(C(=O)C2CC(c3ccc(Cl)c(Cl)c3)=NO2)CC1` (stereo unspecified), for which the activation is 1.62% (inactive).
With `COCCn1c(SCC(=O)Nc2ccccc2F)nc2c(c1=O)SCC2` the figure was 7.02% (inactive); with `CCn1c(CN2C(=O)CSc3ccccc32)n[nH]c1=S`, -0.34% (inactive).
For `CC(C)c1nnc(NC(=O)C2CCCN2S(=O)(=O)c2ccc(Cl)cc2)s1` (stereo unspecified), the activation was 10.2% (inactive).
For `Cc1cccc2c1N(CCOc1ccccc1)C(=O)C2=O`, the activation was 8.27% (inactive).
For `CC(C)CCNC(=O)C1CCCN(S(=O)(=O)c2ccc(F)cc2)C1` (stereo unspecified), the activation was 3.91% (inactive).
Consider `CCOc1ccc(N2CC(C(=O)N/N=C/c3sccc3C)CC2=O)cc1` (stereo unspecified), for which the activation is 1.58% (inactive).
On to `C=CCn1c2ccccc2c2nnc(SCc3[nH]c(=O)[nH]c3C(=O)CCCCC(=O)OCC)nc21`, for which the activation is -3.32% (inactive).
With `Cc1ccc(CSCC(=O)N(C)CC(=O)Nc2cccc(F)c2)cc1` the figure was 11.3% (inactive).
With `COCCn1c(SCC(=O)Nc2ccc3c(c2)CCC3)nc2ccccc2c1=O` the figure was 5.21% (inactive); with `CC(=O)Nc1ccc(NC(=O)C(C)OC(=O)C2CC(=O)N(CCc3ccccc3)C2)cc1` (stereo unspecified), 4.72% (inactive); with `COc1cc2c(cc1OC)C(C(=O)NCc1ccco1)C1c3ccccc3CCN1C2=O` (stereo unspecified), 3.09% (inactive).
Consider `COc1ccc(Cl)cc1NC(=O)COc1ccc2c(c1)OCO2`, for which the activation is 7.62% (inactive).
With `O=C(CSc1ccccc1)Nc1nnc(/C=C/c2ccccc2)s1` the figure was 32.8% (active); with `CC(=O)NC(Cc1ccc(F)c(F)c1)C(=O)NC1CCN(c2nnnn2-c2ccccc2)CC1` (stereo unspecified), 1.64% (inactive).
With `CCOC(=O)c1cc2occc2n1CC(=O)N1CCN(C(=O)c2ccco2)CC1` the figure was 0.31% (inactive); with `Nc1nnnn1/N=C/c1cccc(Br)c1`, 11.8% (inactive); with `Cc1ccc(S(=O)(=O)NC(=O)N2CCCN(Cc3ccc(F)cc3)CC2)cc1`, 5.25% (inactive).
The result for `Cc1nc2ccc(NC(=O)c3cccc(S(=O)(=O)N4CCOCC4)c3)cc2s1` reads 3.59% (inactive).
Regarding `CCOC(=O)C(=O)C1C(=O)Nc2ccccc21` (stereo unspecified), the activation is 1.1% (inactive).
Regarding `Cc1cc(C)c(S(=O)(=O)c2ccc(F)cc2C)c(=O)[nH]1`, the activation was 2.45% (inactive).
For `C/C(=N/NC(=O)c1ccn(C)n1)c1ccncc1`, the activation was 33.2% (active).
Take `CCCC(=O)N1CCN(c2nnc(-c3ccc(C)cc3)c3ccccc23)CC1`: the activation is -14.5% (inactive).
Take `Nc1nnnn1/N=C/c1cc([N+](=O)[O-])ccc1O`: the activation is 26.2% (active).
For the compound `CN(C)c1ccnc2sc3c(=O)n(Cc4ccccc4)cnc3c12`, the activation was 23.4% (active).
With `COC(=O)C1=C(C)N(C(C)c2ccccc2)C(=O)/C1=C\c1ccco1` (stereo unspecified), the activation was 3.44% (inactive).
The result for `Cc1ccc(-c2csc(N3CCN(c4cc5c(cc4Cl)nc(-c4ccncc4)n5CCOCCO)CC3)n2)cc1` reads 21.4% (inactive).
With `Cc1ccc(N(Cc2ccc(C(=O)Nc3ccccc3C(=O)NCc3ccco3)cc2)S(C)(=O)=O)cc1C` the figure was -6.42% (inactive); with `O=C(N/C(=C\c1ccc(O)cc1)C(=O)N1CCCCC1)c1ccccc1`, -7.21% (inactive).
With `CSc1ccc(CNCCN2CCOCC2)cc1`, the activation is -5.22% (inactive).
On to `O=C(N/N=C/C=C/c1ccco1)c1cccs1`, for which the activation was 8.09% (inactive).
On to `COc1ccc(CCNC(=O)CN(C)S(=O)(=O)c2ccc3nc(C)sc3c2)cc1OC`, for which the activation was 8.1% (inactive).
As to `O=C(c1ccc(F)cc1)N1CCCC(c2nc(-c3cccs3)no2)C1` (stereo unspecified), the activation is 6.3% (inactive).
The result for `COCCn1cnc2c1c(=O)n(CC(=O)NN)c(=O)n2Cc1ccccc1` reads 13.3% (inactive); that for `Cc1ccc(NS(=O)(=O)c2c(C)[nH]c(=O)[nH]c2=O)cc1C`, 6.73% (inactive).
The result for `COc1ccc(NC(=O)CN(C)C(=O)CC2CCCCC2)cc1` reads 15.3% (inactive); that for `CCCCNCCS(=O)(=O)NCc1ccccc1`, 4.18% (inactive).
The result for `CCOc1ccc(-c2cc(C(=O)N/N=C/c3ccc(O)cc3)c3ccccc3n2)cc1` reads 9.09% (inactive); that for `O=S(=O)(Nc1ccccc1)c1ccc(NS(=O)(=O)c2cccs2)cc1`, 11.7% (inactive); that for `Cc1n[nH]c(C)c1S(=O)(=O)N1CCCC(C(=O)Nc2ccc(Br)cc2)C1` (stereo unspecified), 3.06% (inactive).
Turning to `CCOc1ccc2ccccc2c1/C=N/NC(=O)c1c(C)cc(C)[nH]c1=O`, the activation was 7.97% (inactive).
Consider `O=C(Nc1ccccc1C(=O)NCCCn1ccnc1)c1ccc(Cl)cc1Cl`, for which the activation is 7.21% (inactive).
With `CCCCN(CC(=O)NC(C)(C)C)C(=O)C(=O)Nc1ccc2c(c1)OCCO2`, the activation was 7.88% (inactive).
For the compound `O=C(O)C1CCN1C1CCCCC1` (stereo unspecified), the activation was 3.48% (inactive).
On to `CN=C(Nc1cccc(S(=O)(=O)N2CCOCC2)c1)c1ccccc1`, for which the activation was -5.57% (inactive).
Consider `COc1ccc(S(=O)(=O)N2CCN(C(=O)c3cc(C)oc3C)CC2)cc1`, for which the activation is 10.8% (inactive).
Take `COc1ccc(S(=O)(=O)N2CCN(C(=S)NCC3CCCO3)CC2)cc1OC` (stereo unspecified): the activation was 2.58% (inactive).
With `O=C(C(NS(=O)(=O)c1cccc2nsnc12)c1ccccc1)N1CCN(c2ccccn2)CC1` (stereo unspecified) the figure was -10.2% (inactive).
The result for `CN(CC(=O)Nc1cccc(F)c1)C(=O)CC1CCCC1` reads 29.7% (active).
Regarding `CCOC(=O)c1sc(/N=C/C2=C(O)CC(C)(C)CC2=O)c(C(=O)OCC)c1C`, the activation was 2.16% (inactive).
The result for `CSc1ccccc1C(=O)Nc1cccc(C(C)=O)c1` reads -2.71% (inactive); that for `O=c1[nH]c(CN2CCN(S(=O)(=O)c3ccc4c(c3)OCCO4)CC2)nc2sc3c(c12)CCCC3`, 12.9% (inactive); that for `CC(=O)C1=C(C)NC(=O)NC1c1cc(Br)ccc1OCC#N` (stereo unspecified), 13.1% (inactive).
On to `O=C(O)c1ccc(NN=CC2=C(N3CCOCC3)/C(=C/c3ccccc3)CC2)cc1`, for which the activation is 1.33% (inactive).
For the compound `CN1CCC(=NNC(=O)c2ccc(N(Cc3ccc(Cl)cc3)S(C)(=O)=O)cc2)CC1`, the activation was 4.92% (inactive).
